Values joined by “and” are separate entries in the source; they are usually repeats but may differ in a detail not shown here. Equal values may be shown once. Inconclusive results are not listed. More than one record can exist for a structure, and the calls need not agree. Active and inactive are the calls of the source. The calls were made as follows: active = hit-call score of the fitted dose curve at least 0.9, where 1 is the maximum; inconclusive = response in the unintended direction; inactive = score below 0.9.
molecular target: Cellular tumor antigen p53 (Homo sapiens) (UniProt P04637); assay: TOX21_p53_BLA_p2_ratio: Tox21 HCT-116 p53 Agonism Beta-lactamase Assay, Ratio, Phase 2 (AID 2283592)
Sequence (P04637 whole entry, looked up, the tested form may be a part): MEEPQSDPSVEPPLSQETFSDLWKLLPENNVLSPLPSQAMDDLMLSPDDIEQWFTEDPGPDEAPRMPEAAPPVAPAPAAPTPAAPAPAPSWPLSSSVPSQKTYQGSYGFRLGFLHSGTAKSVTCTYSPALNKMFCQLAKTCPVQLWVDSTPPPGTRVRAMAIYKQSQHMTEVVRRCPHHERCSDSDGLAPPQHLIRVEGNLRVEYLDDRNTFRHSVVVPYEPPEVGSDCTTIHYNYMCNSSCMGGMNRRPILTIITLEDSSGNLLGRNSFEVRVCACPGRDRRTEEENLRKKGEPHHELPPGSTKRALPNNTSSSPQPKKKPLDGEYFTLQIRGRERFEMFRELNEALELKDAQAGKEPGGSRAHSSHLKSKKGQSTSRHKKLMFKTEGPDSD
Source text: TOX21_p53_BLA_p2 is a cell-based, single-readout assay that uses HCT116, a human intestinal cell line, […] in a 1536-well plate.TOX21_p53_BLA_p2_ratio is an assay readout measuring reporter gene via receptor activity and designed using inducible reporter (beta lactamase induction) detected with GAL4 b-lactamase reporter gene. The signal is derived from the ratio of cleaved (ch2) to uncleaved (ch1) reporter gene substrate used as the measure of target activity.Data from the assay component TOX21_p53_BLA_p2_ratio was analyzed into 1 assay endpoint. This assay endpoint, TOX21_p53_BLA_p2_ratio, was analyzed in the positive analysis fitting direction relative to DMSO as the negative control and baseline of activity. Using a type of inducible reporter, gain-of-signal activity can be used to understand changes in the reporter gene as they relate to the gene TP53. Furthermore, this assay endpoint can be referred to as a primary readout, because this assay has produced multiple assay endpoints and this ratio serves a reporter gene function to understand target activity. To generalize the intended target to other relatable targets, this assay endpoint is annotated to the DNA binding intended target family, where the subfamily is tumor suppressor.
Thawing Method: Place 14 mL of pre-warmed thaw medium into a 15 mL of conical tub. Remove the vial of cells to be thawed from liquid nitrogen and thaw rapidly by placing at 37C in a water bath with gentle agitation for 1-2 minutes. Decontaminate the vial by wiping with 70% ethanol before opening in a biological safety cabinet. Transfer the vial contents drop-wise into 14 mL of thaw medium in a sterile 15-mL conical tub. Centrifuge cells at 900 rpm for 4 minutes and resuspend in thaw medium. Transfer contents to the T75 tissue culture flask containing Thaw Medium and place flask in a humidified 37C/5% CO2 incubator. Switch to growth medium at first passage.Propagation Method: Aspirate medium, rinse once in DPBS, add 0.25% Trypsin/EDTA and swirl to coat the cell evenly. Add an equal volume of Growth Medium to inactivate Trypsin after 2-3 minutes incubation at 37C. Centrifuge cells at 900 rpm for 4 minutes and resuspend in growth medium. Cell should be passage or fed at least twice a week.Assay Protocol: Harvest cells from culture in growth medium and resuspend in assay medium. 2.2 Dispense 4000 cells/5 uL/well into 1536-well black/clear bottom plates using a Multidrop dispenser. After the cells were incubated at 37C for 5 hours, 23 nL of compounds dissolved in DMSO were transferred to the assay plate by a PinTool resulting in a 217-fold dilution. Incubate the plates for 16 hours at 37C, 5% CO2. Add 1 uL of 6X LiveBLAzer FRET B/G (CCF4-AM) Substrate Mixture to each well using a BioRAPTR dispenser and incubate the plates at room temperature for 2 hours. Measure fluorescence intensity at 460 and 530 nm emission and 405 nm excitation by an Envision detector. Data is expressed as the ratio of 460nm/530nm emissions. Add 4 uL of Cell-titer Glo to each well using BioRAPTR and incubate the plates at room temperature for 2 hours. Measure fluorescence intensity by a VewLux plate reader.

| Structure (SMILES) | outcome | AC50 |
| --- | --- | --- |
| CCCCc1c(C)nc(NCC)nc1OS(=O)(=O)N(C)C | inactive |  |
| CC(C)CCCCCCCOP(=O)(Oc1ccccc1)Oc1ccccc1 | inactive |  |
| O=[Se]=O |  | 2.8 µM (active) |
| CCCC(C)(COC(N)=O)COC(=O)NC(C)C (stereo not given) | inactive |  |
| CC(=O)Nc1cc([As](=O)(O)O)ccc1O | inactive |  |
| CC1CN1 (stereo not given) | inactive |  |
| CCCCCc1cc(O)cc(O)c1 | inactive | 83.7 µM (active) |
| O=C(NC(=O)c1ccccc1Cl)Nc1ccc(OC(F)(F)F)cc1 | inactive |  |
| COc1ccc(C=O)cc1O | inactive |  |
| C=CCOC(C)=O | inactive |  |
| CNC(=O)Oc1ccccc1C(=O)Nc1ccccc1 | inactive |  |
| C[C@]12C/C(=C/O)C(=O)C[C@@H]1CC[C@@H]1[C@@H]2CC[C@@]2(C)[C@H]1CC[C@]2(C)O | inactive | 42.5 µM (active) |
| C=CCN(C1=NCCN1)c1c(Cl)cccc1Cl | inactive |  |
| CN(C)c1ccc(N(C)C)cc1 | inactive |  |
| CO[C@]12CC[C@@]3(C[C@@H]1[C@](C)(O)C(C)(C)C)[C@H]1Cc4ccc(O)c5c4[C@@]3(CCN1CC1CC1)[C@H]2O5 | inactive |  |
| CN1C[C@H](C(=O)N[C@]2(C)O[C@@]3(O)[C@@H]4CCCN4C(=O)[C@H](Cc4ccccc4)N3C2=O)C=C2c3cccc4[nH]cc(c34)C[C@H]21 | inactive |  |
| N#CSCc1ccccc1 |  | 80.2 µM (active) |
| CCC(N)Cc1c[nH]c2ccccc12 (stereo not given) | inactive |  |
| CN(C)CCC#N | inactive |  |

| Structure (SMILES) | outcome | AC50 |
| --- | --- | --- |
| C[C@@H]1[C@@H]2Cc3ccc(O)cc3[C@@]1(C)CCN2CC1CC1 | inactive |  |
| CN(C)C(=O)C(c1ccccc1)c1ccccc1 | inactive |  |
| Cc1ccc(N(SC(F)(Cl)Cl)S(=O)(=O)N(C)C)cc1 | inactive |  |
| O=C1CC[C@@]2(O)[C@H]3Cc4ccc(O)c5c4[C@@]2(CCN3CC2CC2)[C@H]1O5 | inactive |  |
| CCOP(=O)(OCC)SCCSCC (tested in a mixture with another compound) | inactive |  |
| CC(C)(c1cc(Cl)c(O)c(Cl)c1)c1cc(Cl)c(O)c(Cl)c1 |  | 37 µM (active) and 16.5 µM (active) |
| CCOc1ccc2c3c1O[C@H]1[C@@H](O)C=C[C@H]4[C@@H](C2)N(C)CC[C@@]341 | inactive |  |
| Oc1c(Cl)c(Cl)cc(Cl)c1Cl |  | 12.2 µM (active) |
| COc1cc(OC)c(OC)cc1C=O | inactive |  |
| O=C1OC(c2ccc(O)c(S(=O)(=O)O)c2)(c2ccc(O)c(S(=O)(=O)O)c2)c2c(Br)c(Br)c(Br)c(Br)c21 | inactive |  |
| CC1(C)[C@H](C(=O)O[C@H](C#N)c2cccc(Oc3ccccc3)c2)[C@@H]1C=C(Br)Br | inactive |  |
| COC1=CC(=O)O[C@@H](/C=C/c2ccccc2)C1 | inactive |  |
| CCC[CH2][Sn]([CH2]CCC)([O]C(C)=O)[O]C(C)=O | inactive |  |
| O=C(CCN1CC1)OCC(CO)(COC(=O)CCN1CC1)COC(=O)CCN1CC1 | inactive |  |
| CC(C)NC(C)C | inactive |  |
| CCCCON=O | inactive |  |
| C=CC(=O)OCC(CC)CCCC (stereo not given) | inactive |  |
| C[C@H]1CCC[C@H](O)CCCCCc2cc(O)cc(O)c2C(=O)O1 | inactive |  |
| BrCCCCCCBr | inactive |  |
